Measurements published in PubChem BioAssay AID1851 (National Center for Advancing Translational Sciences (NCATS), 2009).
“And” between values parts separate entries of the source, which are not always exact repeats. Equal entries are not always repeated. Out of some 16,000 compounds screened, about 5,100 (32%) were called active. Inconclusive results (about 25%) are left out. Calls come from the whole dose curve; as a rule, active = well fitted curve in the direction sought with a large enough effect; inconclusive = small, poorly fitted or top-dose-only effect, or effect the other way; inactive = no such curve, though single readings can be large or run the other way. The list shows a part of the results. Some structures have more than one record in an assay (separate samples or runs), and their calls can disagree.

target: Cytochrome P450 3A4 (Homo sapiens) (UniProt P08684); assay: Cytochrome panel assay with activity outcomes; details: recombinant CYP, pro-luciferin dealkylation, luminescence, p450-cyp3a4; series mostly up to 57.1 µM; activity, negative = inhibition: at the top concentration
Sequence (P08684 whole entry, looked up): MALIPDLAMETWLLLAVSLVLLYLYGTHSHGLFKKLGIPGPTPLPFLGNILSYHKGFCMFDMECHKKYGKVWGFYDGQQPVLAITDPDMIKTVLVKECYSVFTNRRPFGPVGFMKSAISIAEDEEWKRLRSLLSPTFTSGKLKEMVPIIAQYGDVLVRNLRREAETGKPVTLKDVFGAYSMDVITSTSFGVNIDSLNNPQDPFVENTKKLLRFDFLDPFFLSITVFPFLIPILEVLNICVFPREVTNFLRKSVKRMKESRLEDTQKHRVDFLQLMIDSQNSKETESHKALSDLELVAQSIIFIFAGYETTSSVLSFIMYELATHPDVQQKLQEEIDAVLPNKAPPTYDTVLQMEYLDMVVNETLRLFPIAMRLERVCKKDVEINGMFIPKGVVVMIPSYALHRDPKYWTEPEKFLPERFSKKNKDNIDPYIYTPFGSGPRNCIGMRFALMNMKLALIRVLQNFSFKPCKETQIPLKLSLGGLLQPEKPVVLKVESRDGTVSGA
% is set by controls: 0 for no effect and ±100 for the full control effect.

SMILES | activity, negative = inhibition | AC50
CN1CCCC2(CCN(C(=O)c3ccncc3)CC2)C1 | -21.7% (inactive) | 
CCOCCN1CCC(OC(C)=O)C(C)C1 (stereo unspecified) | -5.63% (inactive) | 
O=C(CCCN1CCC(n2c(=O)[nH]c3ccccc32)CC1)c1ccc(F)cc1 | -10.2% [at 25.6 µM] (inactive) | 
O=C(O)[C@H]1C[C@@H]1[C@H](NP(=O)(c1ccccc1)c1ccccc1)c1ccccc1 | -25.2% (inactive) | 
N=C(N)c1ccc(-c2ccc(-c3ccc(C(=N)N)cc3)o2)cc1 | 3.4% [at 11.4 µM] (inactive) | 
O=C=Nc1ccc(Cc2ccc(N=C=O)cc2)cc1 (tested in a mixture with another compound) | 6.47% [at 11.4 µM] (inactive) | 
NC[C@H](CP(=O)(O)O)c1ccc(Cl)cc1 | -3.38% (inactive) | 
COc1ccc(CCNc2cc(-c3ccccc3)nc3ncnn23)cc1 |  | 5.62 µM (active)
CCCCC/C=C\C/C=C\C/C=C\C/C=C\CCCC(=O)Nc1ccc(O)cc1 |  | 5.01 µM (active)
CO[C@H]1C=C2CCN(C)[C@@H]2[C@@H]2c3cc4c(cc3C(=O)O[C@H]21)OCO4 | -22.2% [at 25.6 µM] (inactive) | 
C[C@@H](Cc1ccccc1)NCCC(c1ccccc1)c1ccccc1 | -15.2% [at 25.6 µM] (inactive) | 
CC(=O)NCCc1c[nH]c2ccccc12 | -21.8% (inactive) | 
CCCc1cc2c(n1Cc1ccc(C)cc1)C(C)C1CN(C(=O)c3ccccc3)C(C)(C(=O)OC)C21 (stereo unspecified) |  | 3.16 µM (active)
CCCN1CCc2cc(O)cc3c2[C@H]1Cc1ccc(O)c(O)c1-3 | -22.6% (inactive) | 
C[C@@H](Cc1ccc(OCC(=O)O)cc1)NC[C@H](O)c1cccc(Cl)c1 |  | 25.1 µM (active) and inactive
CC[C@H](C(=O)[C@H](C)[C@H](O)[C@H](C)CCc1ccc(C)c(O)c1C(=O)O)[C@H]1O[C@](CC)([C@@H]2CC[C@@](O)(CC)[C@H](C)O2)C[C@H]1C |  | 7.94 µM (active)
COc1ccc(C(=O)c2c(C)n(CCN3CCOCC3)c3cc(I)ccc23)cc1 |  | 5.01 µM (active)
O=C(Nc1ccc(Cl)cc1C(=O)c1ccccc1Cl)c1ccco1 | -25.6% (inactive) | 
Cc1ccc(OP(=O)(Oc2ccc(C)cc2)N2C=Cc3ccccc3[C@H]2C#N)cc1 |  | 2.51 µM (active)
C=CCn1c(O)c(C(CC)=NC2CC2)c(=O)[nH]c1=O | -14.9% [at 2.29 µM] (inactive) | 
O=C(COc1ccc2ccccc2c1)N1CCN(CC2CC3C=CC2C3)CC1 (stereo unspecified) |  | 12.6 µM (active)
Cc1c2ccncc2c(C)c2c1[nH]c1ccccc12 |  | 0.158 µM (active)
O=P(c1ccccc1)(c1ccccc1)N1CC2(CC2)CC(O)(c2ccccc2)C1 (stereo unspecified) | 1.88% (inactive) | 

SMILES | activity, negative = inhibition | AC50
CC(C)N[C@@H](C)Cc1ccc(I)cc1 | -6.5% (inactive) | 
CCOP(=O)(OCC)C(NC(C)=O)C(Cl)(Cl)Cl (stereo unspecified) | -11.2% (inactive) | 
OC1(c2ccc(F)cc2)CCNC1 (stereo unspecified) | -2.52% (inactive) | 
NC[C@@H](Cc1ccccc1)P(=O)(O)O | -4.81% [at 11.4 µM] (inactive) | 
O=C(O)Cc1ccc([N+](=O)[O-])cc1[N+](=O)[O-] | -8.12% [at 11.4 µM] (inactive) | 
C[C@H]1C(=O)O[C@@H]2CCN3CC=C(COC(=O)[C@@](C)(O)[C@@]1(C)O)[C@H]23 | -3.99% [at 25.6 µM] (inactive) | 
N[C@@H](Cn1cc(I)c(=O)[nH]c1=O)C(=O)O | -21.8% (inactive) | 
N[C@@H](Cc1cc(Br)c(O)c(Br)c1)C(=O)O | -16.7% [at 11.4 µM] (inactive) | 
CCn1cc(C(=O)O)c(=O)c2cc3c(cc21)OCO3 | -9.37% [at 25.6 µM] (inactive) | 
c1ccc2nc(N3CCNCC3)ccc2c1 | -13.8% [at 25.6 µM] (inactive) | 
N[C@H](Cn1ccc(=O)[nH]c1=O)C(=O)O | -12.2% (inactive) | 
NP(N)(=O)NC(=O)c1ccc(F)cc1 | -7.05% (inactive) | 
C[N+](C)(C)CCCCCC[N+](C)(C)C | -2.76% [at 25.6 µM] (inactive) | 
N=C1c2ccccc2CN1NC(=O)c1ccc(F)cc1 | -6.32% (inactive) | 
O=[N+]([O-])O[C@H]1CO[C@H]2[C@H]1OC[C@@H]2O[N+](=O)[O-] | -2.14% [at 25.6 µM] (inactive) | 
CNC(=O)Oc1ccc2c(c1)[C@@]1(C)CCN(C)[C@@H]1N2C | -8.94% (inactive) | 
N#C/C(=C\c1ccc(O)c(O)c1)C(N)=S |  | 12.6 µM (active) and 15.8 µM (active)
Cc1cc(C)c(-n2c(O)c(C=NCCN3CCOCC3)c(=O)[nH]c2=O)c(C)c1 |  | 25.1 µM (active)
CN(C)C=C1C(=O)N(C2CCCCC2)C(=O)N(C2CCCCC2)C1=O | -29.6% (inactive) | 
NNC(=O)c1ccc(O)cc1 |  | 5.01 µM (active)
O=C(O)C[C@H]1NCc2cc3ccccc3nc21 | -6.42% [at 11.4 µM] (inactive) | 
CNC(C)Cc1ccccc1Sc1ccc(O)cc1 (stereo unspecified) | -6.72% [at 2.29 µM] (inactive) | 
CN1CCN(c2ccc([N+](=O)[O-])c(N/N=C3\CN4CCC3CC4)c2)CC1 | 11.8% (inactive) | 

SMILES | activity, negative = inhibition | AC50
CC(C)CNCCc1ccccn1 | -8.38% [at 11.4 µM] (inactive) | 
C[C@@H]1O[C@H](O[C@@H]2C[C@@H](O)[C@]3(CO)[C@H]4[C@H](O)C[C@]5(C)[C@@H](C6=CC(=O)OC6)CC[C@@]5(O)[C@@H]4CC[C@]3(O)C2)[C@@H](O)[C@H](O)[C@H]1O | -7.96% (inactive) | 
CC(C)CN1CCC2(CC1)CCN(S(C)(=O)=O)CC2 | -10.9% (inactive) | 
Cc1o[nH]c(=O)c1C[C@@H](N)C(=O)O | -12.3% (inactive) | 
CN1C(=O)C(C2c3ccccc3C(=O)N2Cc2ccc([N+](=O)[O-])cc2)C(=O)N(C)C1=O (stereo unspecified) | -20.1% [at 11.4 µM] (inactive) | 
CC(Oc1ccc(-c2ccccc2)cc1)C(=O)O (stereo unspecified) | 4.5% [at 11.4 µM] (inactive) | 
CCN1C[C@]2(COC(=O)c3ccccc3N3C(=O)C[C@H](C)C3=O)CC[C@H](OC)[C@@]34[C@@H]5C[C@H]6[C@H](OC)[C@H]5[C@](O)(C[C@@H]6OC)[C@@](O)([C@@H](OC)[C@@H]23)[C@@H]14 | -19.7% (inactive) | 
NCCc1ccc(O)cc1 | -2.1% (inactive) | 
O=P(O)(O)C(Cl)(Cl)P(=O)(O)O | 7.29% (inactive) | 
CN(C)CS/C(N)=N/[C@H](O)C(Cl)(Cl)Cl | -7.61% [at 11.4 µM] (inactive) | 
O=C(c1cc(=O)[nH]c2ccc(Br)cc12)N1CCC2(CC1)OCCO2 | -17.8% (inactive) | 
Nc1ccccc1O.O.O=C(O)[C@H]1[O][Sb][O][C@H]1C(=O)O | -6.7% [at 11.4 µM] (inactive) | 
Cc1cccc([C@H](C)c2cnc[nH]2)c1C |  | 0.158 µM (active)
CN1CCc2nc3sc(C(=O)NC(C)(C)C)c(N)c3cc2C1 | -11.5% [at 2.29 µM] (inactive) | 
CS(=O)(=O)O[C@H]1CN2CCC1CC2 | -6.57% [at 11.4 µM] (inactive) | 
CC[C@]1(c2cccc(O)c2)CCCCN(C)C1 | -9.23% [at 25.6 µM] (inactive) | 
Cn1cc(C(=O)C(=O)N[C@H]2CN3CCC2CC3)c2ccccc21 | -12.3% (inactive) | 
COCCNC(=S)N1C2CCC1CC(NC(=O)NC13CC4CC(CC(C4)C1)C3)C2 (stereo unspecified) |  | 3.16 µM (active)
O=C(O)[C@H]1[O][Sb][O][C@@H](C(=O)O)C1O (stereo partly specified) | -10.4% [at 11.4 µM] (inactive) | 
CCCN1CCC[C@H](c2cccc(C#N)c2)C1 | inactive | 
O=C(O)C[O][Sb][O]CC(=O)O | -1.8% [at 11.4 µM] (inactive) | 
CCC1(CCSC(=N)N)C(=O)NC(=O)NC1=O | -21.7% [at 11.4 µM] (inactive) | 
C(#CCN1CCCC1)CN1CCCC1 | -0.507% [at 25.6 µM] (inactive) | 

SMILES | activity, negative = inhibition | AC50
c1csc(CN2CC[C@@]3(CCCNC3)C2)n1 | -13.6% (inactive) | 
C[C@H](OP(=O)(O)O)[C@H](N)C(=O)O | -9.79% [at 11.4 µM] (inactive) | 
CC(=O)NBr | -3.28% (inactive) | 
O=C(O)CP(=O)(O)c1ccc(Cl)cc1 | 8.85% (inactive) | 
CCCN(C/C=C\I)[C@@H]1CCc2ccc(O)cc2C1 | -19.2% (inactive) | 
C[N+](C)(C)CCO | 10% (inactive) | 
Cc1ccccc1-c1nc(CS(=O)CC(=O)N2CCC3(CC2)OCCO3)c(C)o1 (stereo unspecified) | 18.8% (inactive) | 
C1C[C@@H]2CN(CCCN3CCOCC3)[C@@H](C1)O2 | -5.91% [at 11.4 µM] (inactive) | 
O=C(Nc1ccc(F)cc1F)c1cccnc1Oc1cccc(C(F)(F)F)c1 | -19.7% (inactive) | 
C[N+]1([O-])[C@H]2CC[C@H]1CC(OC(=O)[C@@H](CO)c1ccccc1)C2 (stereo partly specified) | -2.26% [at 11.4 µM] (inactive) | 
CC(=O)OC1=CC2=CC[C@H]3[C@H]4CCC(=O)[C@@]4(C)CC(=O)[C@]3(S)[C@]2(C)CC1 | -29.7% [at 11.4 µM] (inactive) | 
COC(=O)[C@H](N)CCCN=C(N)N[N+](=O)[O-] | inactive | 
NS(=O)(=O)C[C-]1C=C[CH]([Sb-]([Cl])([Cl])([Cl])([Cl])[Cl])C=C1.c1ccncc1 (stereo unspecified) | 7.76% [at 11.4 µM] (inactive) | 
N[C@H](Cc1o[nH]c(=O)c1Cl)C(=O)O | -20.3% (inactive) | 
CC(C)C(=O)CP(=O)(O)O | 2.74% [at 11.4 µM] (inactive) | 
N[C@H](CP(=O)(O)O)C(=O)O | -1.26% (inactive) | 
Cc1nc2ccccc2c(=O)n1-n1cnnc1 | -13.4% (inactive) | 
COc1ccc(C2NCc3ccc4c(c3-n3cccc32)OCO4)cc1OC (stereo unspecified) |  | 5.01 µM (active)
CCOC(=O)[C@@H]1[C@@H]2c3ccccc3-c3ccccc3[C@H]2C[C@H]1O | -1.52% [at 11.4 µM] (inactive) | 
CC1=C2C(=O)[C@@H]3[C@@H](CC=C4C[C@@H](O)CC[C@@]43C)[C@H]2CC[C@@]12O[C@H]1C[C@H](C)CN[C@H]1[C@@H]2C | 7.7% [at 11.4 µM] (inactive) | 
CS(=O)(=O)Nc1ccc(Cc2noc(-c3ccc4[nH]cc(CCN)c4c3)n2)cc1 |  | 15.8 µM (active)
CC(O)(CS(=O)(=O)c1cccc(C(F)(F)F)c1)C(=O)Nc1ccc(C(F)(F)F)cc1 (stereo unspecified) |  | 1.41 µM (active)
